# In PubChem BioAssay AID1220 (Sanford-Burnham Center for Chemical Genomics, 2008):
# The campaign covered roughly 190,000 compounds. About 1,300 (0.68%) were called active. The full list was thinned out, with actives kept by preference. Unmarked numbers belong to inactive results. Rule as the data show it: active = inhibition above about 50%; inactive = the rest.
# Target: Mannose-6-phosphate isomerase (Homo sapiens) (UniProt P34949)
# Assay: MPI inhibition at elevated mannose 6-phosphate – biochemical, fluorescence intensity, high mannose 6-phosphate, primary screen (AID 1220)
# Settings: recombinant PMI enzyme, coupled fluorescence intensity; at 20 µM; hits give high values
# Sequence of Mannose-6-phosphate isomerase (Homo sapiens) (P34949 whole entry, looked up): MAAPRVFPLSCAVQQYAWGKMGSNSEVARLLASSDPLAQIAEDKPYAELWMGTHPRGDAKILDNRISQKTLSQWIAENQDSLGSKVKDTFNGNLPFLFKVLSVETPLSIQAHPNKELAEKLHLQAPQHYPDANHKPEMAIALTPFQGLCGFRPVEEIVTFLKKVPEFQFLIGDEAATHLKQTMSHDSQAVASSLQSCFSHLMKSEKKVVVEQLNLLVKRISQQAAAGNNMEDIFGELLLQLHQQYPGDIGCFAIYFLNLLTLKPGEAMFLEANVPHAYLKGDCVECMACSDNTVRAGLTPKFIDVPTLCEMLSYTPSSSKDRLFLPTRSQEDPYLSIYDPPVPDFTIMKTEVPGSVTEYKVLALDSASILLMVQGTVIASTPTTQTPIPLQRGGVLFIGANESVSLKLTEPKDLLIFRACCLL
row,Compound,inhibition
1,CCOc1cc(NC(=S)NC)c(OCC)cc1NC(=O)c1ccc(OC)cc1,49.8%
2,O=C(CCC(=O)N/N=C/c1cc(Cl)cc(Cl)c1O)NCc1ccccc1,17.9%
3,CCC(C)(C(=O)NC1CCCCC1)N(Cc1cccs1)C(=O)c1ccccn1 (stereo unspecified),-2%
4,Clc1ccc(/C=N/c2c(-c3ccc(Cl)cc3)nc3n2CCS3)cc1,0.3%
5,Cc1cc(C)c2c(N)c(C(=O)NNC(=O)c3ccccc3)sc2n1,2.3%
6,N#CC1=C(N)Oc2[nH]c(=S)[nH]c(=O)c2C12C(=O)Nc1ccccc12 (stereo unspecified),46.2%
7,CNC(=S)Nc1cccc2[nH]ncc12,2.6%
8,Cn1c(CN2CCOCC2)c(C#N)c2ccccc21,3%
9,Cc1cc(NC(=O)c2ccccc2)n(-c2nc3ccccc3[nH]2)n1,59.2% (active)
10,COc1cc(NC(=S)N2CCC(C(O)(c3ccccc3)c3ccccc3)CC2)cc(OC)c1,52.9% (active)
11,Cc1cccc(N2CCN(C(=O)c3ccccn3)CC2C)c1 (stereo unspecified),9.3%
12,Cc1cc(C)c2ccc(N)nc2c1O,26%
13,COc1cccc(CNc2ccc(F)c(Cl)c2)c1OC,-11%
14,CCC(=O)Nc1cccc2cccnc12,1.3%
15,CCn1c2ccccc2c2cc(NC(=O)N3CCOCC3)ccc21,20%
16,Cc1cc(Br)ccc1-n1[nH]c(C)c(C=Nc2cccc3nsnc23)c1=O,70.9% (active)
17,Cc1ccc(S(=O)(=O)ON=C2CCN(S(=O)(=O)c3ccccc3)CC2)cc1,-1%
18,CN1c2ccccc2N(C)C1(C)c1ccccc1,31.1%
19,CCOc1ccc2nc(NS(=O)(=O)c3ccc4c(c3)n(C)c(=O)n4C)sc2c1,-21%
20,CCOC(=O)c1ccc(NC(=S)N(CCN2CCCCCC2)Cc2cccs2)cc1,2.9%
21,Cc1[nH][nH]c(=O)c1C(c1cc([N+](=O)[O-])ccc1O)c1c(C)[nH][nH]c1=O,31.8%
22,CCN(CC)C(=S)NC(=O)c1ccc(Cl)cc1Cl,0.2%
23,COC(=O)N/N=C/c1cc(Cl)c(OCc2ccc(F)cc2)c(OC)c1,-6.1%
24,COc1cc(Sc2ccc(C)cc2)c(OC)cc1N,67.2% (active)

row,Compound,inhibition
1,O=C(CCNc1ccc(Cc2ccncc2)cc1)c1cccc([N+](=O)[O-])c1,47.7%
2,Cc1ccccc1Nc1c([N+](=O)[O-])ccc2c1=NC1(CCCCC1)N=2,38.7%
3,COCCn1c(C)cc(C(=O)COc2cccnc2[N+](=O)[O-])c1C,59.4% (active)
4,O=C(NCCc1ccccc1)c1ccccc1F,8.3%
5,Cn1ncc(N=Cc2ccccc2O)c1C(=O)Nc1ccccc1,16.9%
6,COc1cc(SC)ccc1C(=O)N1CCN(c2ccc(O)cc2)CC1,55.8% (active)
7,Cc1cccc(NCN2C(=O)C3C4C=CC(C4)C3C2=O)c1 (stereo unspecified),3.7%
8,Cc1ccc(C2N(C)c3ccccc3-c3nc4ccccc4n32)o1 (stereo unspecified),3.8%
9,COc1ccc(C2Nc3ccccc3C(=O)N2NS(=O)(=O)c2ccc(C)cc2)cc1 (stereo unspecified),5.5%
10,O=[N+]([O-])c1ccc(O)c(C=Nc2cccc3ncccc23)c1,52.5% (active)
11,Cc1cc(C)c2c3c(sc2n1)C(c1cccc(F)c1)C(C#N)=C(N)O3 (stereo unspecified),-7%
12,COc1ccc(N2CCn3c2nc2c3c(=O)n(CCCc3ccccc3)c(=O)n2C)cc1,-5.3%
13,CCc1nnc(NC(=O)CN2C(=O)c3ccccc3C2=O)s1,-2.7%
14,CCSc1nnc(NC(=O)CSc2nc(CC)nc3c2c(=O)n(C)c(=O)n3C)s1,6.7%
15,C/C(=N\NC(=O)Cn1c(-c2ccccn2)nc2ccccc21)c1cccc(O)c1,-16.2%
16,O=C(CCCC(=O)N1CCc2ccccc21)N1CCc2ccccc21,-6.6%
17,O=C(Nc1cccc(N=Cc2cc(Br)cc(Br)c2O)c1)c1ccco1,53.4% (active)
18,O=C(Cn1cnc2c(nnn2Cc2ccc(F)cc2)c1=O)NCc1ccc(F)cc1,-6.8%
19,Cc1nn(-c2ccccc2)c(N2CCCC2)c1/C=N/NC(=O)c1ccccc1O,-2.8%
20,CCOc1c(O)ccc(C2NC(=O)N(C)C(C)=C2C(=O)OC)c1[N+](=O)[O-] (stereo unspecified),60.2% (active)
21,CC(=O)c1ccc(NC(=O)Nc2ccc([N+](=O)[O-])cc2)cc1,-0.1%
22,Cc1nnc(Sc2cc(NCCO)c([N+](=O)[O-])c3nonc23)s1,16.6%
23,Cc1ccc(C2C(C#N)=C(N)Oc3c2c(=O)n(C)c(=O)n3C)cc1 (stereo unspecified),-24.8%
24,COC(=O)c1ccc(CSc2nnc(-c3ccc4c(c3)OCO4)n2-c2ccccc2)o1,-8.3%

row,Compound,inhibition
1,COc1ccccc1/C=C/C(=O)Oc1cccc2cccnc12,26.5%
2,Cc1ccc(-n2c(C)cc(C(=O)COc3cccnc3[N+](=O)[O-])c2C)cc1,54.5% (active)
3,CCc1ccc(-n2c(Cc3ccccc3)n[nH]c2=S)cc1,10.9%
4,CC(=O)N1c2ccccc2C(C)(C)C2CCC(C)CC21 (stereo unspecified),-3.5%
5,CSc1nc(Cl)cc(Nc2ccccc2N)n1,-3%
6,CCn1cc(C(=O)NC(=S)Nc2cccc(O)c2)cn1,0.6%
7,Oc1ccc2ccccc2c1C1Nc2cccc3cccc(c23)N1,10.6%
8,CCOC(=O)c1c(C)oc2c1cc(O)c1ccccc12,54.3% (active)
9,Fc1ccc2nc(C3CCN(Cc4nc(CC5CC5)no4)CC3)[nH]c2c1,-5.1%
10,O=C(CCNC(=O)c1ccccc1)Oc1ccc([N+](=O)[O-])cc1,-10.4%
11,COc1cc(/C=C(\C#N)c2nc3ccccc3[nH]2)cc(Br)c1OCc1ccc(F)cc1,19.3%
12,Cc1ccc(O)c(N=CC2=C(O)c3ccccc3C2=O)c1,15.3%
13,Cc1ccccc1CSCC(=O)c1c(N)n(C)c(=O)n(C)c1=O,6.8%
14,CCOc1cc(N2CCOCC2)c(OCC)cc1NC(=O)Cc1cccc2ccccc12,-0.6%
15,O=C(NCc1ccco1)Nc1ccccc1Cl,5.5%
16,CCOc1ccc(C(C)NC(=O)CCC(=O)O)cc1 (stereo unspecified),1.9%
17,Cc1cc(N2CCN(C)CC2)nc2ccc(NC(=S)N3CCCCC3)cc12,53.5% (active)
18,CCn1ncc(NC(=S)Nc2ccc3c(c2)OCO3)c1C(N)=O,57.3% (active)
19,COc1ccccc1NC(=O)CN1CCC(n2c(C)nc3cc(F)ccc32)CC1,-4.8%
20,CC1CCN(C(=O)Nc2ccc3nsnc3c2)CC1,62% (active)
21,COc1ccccc1-n1c(C)c2c(OC)cccc(=O)c2c1C,54.7% (active)
22,COc1ccc(/C=C(\C#N)C(=O)NCCc2ccccc2)cc1OCc1ccccc1,-4.6%
23,N#Cc1c2ccc(O)cc2n2ccccc12,62.6% (active)
24,CCC(=O)Nc1c(C#N)c2nc3ccccc3nc2n1-c1ccccc1C,24.5%

row,Compound,inhibition
1,Cc1nn(C)c(Oc2ccc(Cl)cc2)c1C(=O)Nc1ccc(F)cc1F,1.9%
2,COc1cc(/C=N/NC(=O)[C@H](Cc2c[nH]c3ccccc23)NC(=O)OCC(C)C)cc([N+](=O)[O-])c1O,14.5%
3,COc1cc(N2CCCC2)c(OC)cc1/C=C(/C#N)c1ccc(Br)cc1,13.6%
4,O=C(Nc1ccccc1)c1ccc(NCCN2CCOCC2)c(S(=O)(=O)N2CCOCC2)c1,1.4%
5,Cc1ccc(NC(=O)c2ccn(C)n2)c(Br)c1,6%
6,NS(=O)(=O)c1ccc(NC(=S)NCc2ccc3c(c2)OCO3)cc1,17.1%
7,CCOc1cc(NC(=S)NCC2CCCO2)c(OCC)cc1NC(=O)c1ccc(C)cc1 (stereo unspecified),58.2% (active)
8,Cc1ccc(NC(=S)N(Cc2ccco2)C2CCN(C(C)C)CC2)cc1,-8.2%
9,C(=N\Nc1ccccn1)/c1ccc(N2CCOCC2)cc1,23.5%
10,CCOC(=O)N1CCC(NC(=O)c2ccc3c(c2)N(Cc2ccc(C)cc2)CCS3)CC1,24.9%
11,O=C(COC(=O)c1ccncc1)Nc1cccc(Cl)c1,23.4%
12,CN(C)CC/C=C1\c2ccccc2Sc2ccc(Cl)cc21,-12.5%
13,O=C(COC(=O)c1ccncc1)Nc1cc(Cl)ccc1Cl,93.2% (active)
14,Cn1ccnc1C(O)c1ccccc1 (stereo unspecified),15.2%
15,COC(=O)c1ccc(-c2sc3nc(N4CCOCC4)c4c(c3c2N)CCCC4)o1,20.1%
16,CCOC(=O)N1CCN(C(=O)CSc2ccc3nnc(-c4ccncc4)n3n2)CC1,8.4%
17,Clc1ccc(-c2nnc3n2CCCCS3)cc1,-8.4%
18,CC(C)(C)C1=CC(=O)C(N2CCOCC2)=CC1=O,65.3% (active)
19,COc1ccc(CNn2c(-c3cccs3)nc3ccccc3c2=O)cc1OC,8%
20,O=C(N/N=C/c1ccncc1)c1cccc(NC(=O)c2ccc(Cl)cc2)c1,-140%
21,CN(C=[N+](C)C)c1cccc2c1C(=O)c1ccccc1C2=O,39.3%
22,O=C1c2ccccc2-n2c1nc1ccccc1c2=O,50.7% (active)
23,Cc1[nH]c2ccccc2c1/C=C/C(=O)c1ccccc1,3.9%
24,CCOC(=O)c1cc(C(=O)c2ccccc2O)cn2c(=O)c3c(C)c(C)sc3nc12,16.1%
